{"source": "PubChem BioAssay (Tox21)", "note": "Results filed as inconclusive are left out. A call without a number means that no potency is given here. Active and inactive are the calls of the source. Calls come from the whole dose curve; as a rule, active = well fitted inhibition curve with a large enough effect in the repeat runs; inconclusive = weak or mixed curves; inactive = flat fitted curve, though single readings scatter. Potency is the fitted concentration of half-maximal effect.", "data": [{"test": "qHTS assay to identify small molecule HDAC inhibitors (AID 1259364); note: nearly all actives have a fitted effect of over 45% in size", "conditions": "HCT-116 HDAC-Glo I/II luminescence, 2 h; series mostly up to 92.4 µM", "description": "U.S. Tox21 Program National Center for Advancing Translational Sciences [NCATS] NIH Chemical Genomics Center [NCGC] U.S. Environmental Protection Agency [EPA] National Institutes of Environmental Health Sciences [NIEHS] National Toxicology Program [NTP] U.S. Food and Drug Administration [FDA] Tox21 Assay Overview: Histone deacetylases (HDACs) are a group of epigenetic enzymes that regulate gene expression by histone deacetylation. HDACs are capable of introducing epigenetic modifications and such aberrations contribute to the onset and progression of several human diseases, thus making HDACs a popular therapeutic target. For identifying endogenous class I/II HDAC inhibitors a homogenous, luminogenic HDAC I/II cell based assay was used to measure the relative activity of class I and II HDACs from cells. Wild type HCT-116 cells were used to screen Tox21 libraries for identifying class I/II HDAC inhibitors.\nTox21 Assay Protocol Summary: HCT-116 cells were dispensed at 1,500 per well in 5uL of culture medium into white solid bottom 1536-well plates (Greiner Bio-One, Monroe, NC) using a Multidrop Combi (Thermo Scientific, Waltham, MA) dispenser. The assay plates were incubated at 37 C and 5% CO2 for an overnight, and then 23nL of compounds dissolved in DMSO and positive control were transferred using a Pintool station (Wako, San Diego, CA). The assay plates were incubated at 37C and 5% CO2 for 2hr. After compound treatment, 4uL of HDAC-Glo reagent (Promega Corporation, Madison, WI) was added to each well of the assay plates using Flying Reagent Dispenser (FRD, Aurora Discovery, San Diego, CA) and incubated the assay plates at room temperature for 30min. The luminescence signal was quantified using a ViewLux plate reader (Perkin Elmer, Shelton, CT).", "values": [{"smiles": "CCOc1cccc(C2(N3CCN(c4ccccc4)CC3)CCC(C)CC2)c1", "note": "(stereo not given)", "Potency": "inactive"}, {"smiles": "CN[C@@H](C)[C@H](O)c1ccccc1", "Potency": "inactive"}, {"smiles": "CCOC(=O)C1OC1(C)c1ccccc1", "note": "(stereo not given)", "Potency": "inactive"}, {"smiles": "C[C@H]1O[C@H](OC2[C@@H](O)[C@@H](O)C(O)[C@H](O)[C@H]2O)[C@@H](N)C[C@@H]1N=C(N)C(=O)O", "note": "(stereo not given in full)", "Potency": "inactive"}, {"smiles": "CN1C(=O)CN=C(c2ccccc2)c2cc([N+](=O)[O-])ccc21", "Potency": "inactive"}, {"smiles": "O=C(Cl)OCCOCCOC(=O)Cl", "Potency": "inactive"}, {"smiles": "CCCCCCCCCCCC[N+](C)(C)CCOc1ccccc1", "Potency": "inactive"}, {"smiles": "C1CS1", "Potency": "inactive"}, {"smiles": "COC(=O)Cc1ccccc1", "Potency": "inactive"}, {"smiles": "O=S(=O)(Cl)Cl", "Potency": "inactive"}, {"smiles": "O=C([O-])c1ccccn1.O=C([O-])c1ccccn1.O=C([O-])c1ccccn1.[Cr+3]", "Potency": "inactive"}, {"smiles": "CCSCc1ccccc1OC(=O)NC", "Potency": "inactive"}, {"smiles": "CCCC[N+](CCCC)(CCCC)CCCC", "Potency": "inactive"}, {"smiles": "COc1ccc(C(O)(c2cncnc2)C2CC2)cc1", "note": "(stereo not given)", "Potency": "inactive"}, {"smiles": "CCCCC(CC)CO[N+](=O)[O-]", "note": "(stereo not given)", "Potency": "inactive"}, {"smiles": "CCCN(CCC)c1c([N+](=O)[O-])cc(C(C)C)cc1[N+](=O)[O-]", "Potency": "inactive"}, {"smiles": "CC(C)(C)NCC(O)c1cc(Cl)c(N)c(C(F)(F)F)c1", "note": "(stereo not given)", "Potency": "inactive"}, {"smiles": "CC1(C)[C@H](C(=O)O[C@H](C#N)c2cccc(Oc3ccccc3)c2)[C@@H]1C=C(Br)Br", "Potency": "inactive"}, {"smiles": "O=C1c2ccccc2C(=O)N1SC(Cl)(Cl)Cl", "Potency": "inactive"}, {"smiles": "CCCCC(CC)COC(=O)c1c(Br)c(Br)c(Br)c(Br)c1C(=O)OCC(CC)CCCC", "note": "(stereo not given)", "Potency": "inactive"}, {"smiles": "COCc1cnc(C2=NC(C)(C(C)C)C(=O)N2)c(C(=O)O)c1", "note": "(stereo not given)", "Potency": "inactive"}, {"smiles": "O=C(N[C@H]1CN2CCC1CC2)c1ccc2c(c1)OCCO2", "Potency": "inactive"}, {"smiles": "NCCc1cc(O)c(O)cc1O", "Potency": "inactive"}, {"smiles": "CCCCC#N", "Potency": "inactive"}, {"smiles": "O=C(O)C(O)C(O)C(=O)O", "note": "(stereo not given)", "Potency": "inactive"}, {"smiles": "C[C@@H]1C[C@@H]([C@H](O)CC2CC(=O)NC(=O)C2)C(=O)[C@@H](C)C1", "Potency": "inactive"}, {"smiles": "O=C(O)c1cc(Cl)ccc1Cl", "Potency": "inactive"}, {"smiles": "OCC1CO1", "note": "(stereo not given)", "Potency": "inactive"}, {"smiles": "CCCCOC(=O)CCC(=O)OCCCC", "Potency": "inactive"}, {"smiles": "C=CC(C)(CCC=C(C)C)OC(=O)c1ccccc1N", "note": "(stereo not given)", "Potency": "inactive"}, {"smiles": "COc1ccc(C(=O)c2c(C)n(CCN3CCOCC3)c3ccccc23)cc1", "Potency": "inactive"}, {"smiles": "CC(=O)OC(c1ccccc1)C(Cl)(Cl)Cl", "note": "(stereo not given)", "Potency": "inactive"}, {"smiles": "CCC1(CC)C(=O)NC(=O)NC1=O", "Potency": "inactive"}, {"smiles": "CC[N+]1(CCOC(=O)C(O)(c2ccccc2)c2ccccc2)CCCCC1", "Potency": "inactive"}, {"smiles": "C[C@H](N)[C@H](O)c1ccc(O)c(O)c1", "Potency": "inactive"}, {"smiles": "c1ccc2c(c1)-c1cccc3cccc-2c13", "Potency": "inactive"}, {"smiles": "COC1=CC(=O)O[C@@H](/C=C/c2ccc3c(c2)OCO3)C1", "Potency": "23.3 µM (active)"}, {"smiles": "Cc1cnc(C2=NC(C)(C(C)C)C(=O)N2)c(C(=O)O)c1", "note": "(stereo not given)", "Potency": "inactive"}, {"smiles": "CC(C)CCCCCCCOC(=O)c1ccccc1C(=O)OCCCCCCCC(C)C", "Potency": "inactive"}, {"smiles": "C=C(Cl)Cl", "Potency": "inactive"}]}]}
